# According to PubChem BioAssay (NCATS):
# Results filed as inconclusive are left out. A call without a number means that no potency is given here. Values without a mark were called inactive. Active and inactive are the calls of the source. Calls come from the whole dose curve; as a rule, active = well fitted inhibition curve with a large enough effect; inconclusive = small, poorly fitted or top-dose-only effect; inactive = flat fitted curve, though single readings scatter.
# Target: Calcium and integrin-binding protein 1 (Homo sapiens) (UniProt Q99828)
# Assay: Primary qHTS for Identification of Calcium Integrin Binding Protein 1 (CIB1) Competitor (AID 1508620);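 note: GST tagged CIB1 binding a fluorescein labelled alphaIIb integrin peptide tracer; top concentration of the series differs between compounds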
# Conditions: CIB1-GST / FITC-alphaIIb peptide fluorescence polarization; series mostly up to 57.7 µM
# How it was run: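 Fluorescence polarization competition: CIB1-GST (1 uM final) preincubated with compound 15 min at room temperature, then FITC-labeled alphaIIb peptide (100 nM final) added for another 15 min. Polarization read at Ex 480/Em 540.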
# Sequence of Calcium and integrin-binding protein 1 (Homo sapiens) (Q99828 whole entry, looked up): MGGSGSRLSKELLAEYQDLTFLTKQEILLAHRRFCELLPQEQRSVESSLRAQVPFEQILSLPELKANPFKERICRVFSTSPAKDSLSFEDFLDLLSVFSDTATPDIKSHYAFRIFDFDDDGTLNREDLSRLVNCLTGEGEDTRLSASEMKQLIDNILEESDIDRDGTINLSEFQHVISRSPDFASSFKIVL
Structure (SMILES),Potency,"activity change, negative = inhibition"
C[C@H]1CN(C[C@H](Cc2ccccc2)C(=O)NCC(=O)O)CC[C@@]1(C)c1cccc(O)c1,inactive,
Cn1c(=O)cc(N2CCCC(N)C2)n(Cc2ccccc2C#N)c1=O (stereo not given),inactive,
CC[C@H](/C=C/[C@@H](C)[C@H]1CC[C@H]2[C@@H]3CC=C4C[C@@H](O)CC[C@]4(C)[C@H]3CC[C@]12C)C(C)C,,1.65% [at 12.4 µM]
C=CC(C)(O)CC/C=C(\C)C(=O)OCC1OC(OC2CCC3(C)C(CCC4(C)C3CC=C3C5CC(C)(C)C(O)CC5(C(=O)O)CCC34C)C2(C)C)C(O)C(OC2OC(CO)C(O)C(OC3OC(CO)C(O)C(OC4OC(COC5OC(CO)C(O)C(O)C5O)C(O)C(O)C4O)C3O)C2O)C1O (stereo not given),,0.919% [at 12.4 µM]
CCn1c2ccccc2c2cc(CNC)ccc21,inactive,
COc1ncc(-c2ccc3c(Nc4cc(Oc5cc(F)cc(F)c5)cc(C(=O)O)c4)c(S(=O)(=O)NC4CC4)cnc3c2)c(OC)n1,inactive,
C[C@@H](Nc1cc(NS(=O)(=O)N2CCC2)nc(SCc2cccc(F)c2F)n1)[C@@H](O)CO,inactive,
C=C1CC[C@@H]2[C@](C)(CO[C@@H]3O[C@H](CO)[C@@H](O)[C@H](O)[C@H]3O)CCC[C@@]2(C)[C@@H]1CCC1=CCOC1=O,inactive,
CC(=O)OC[C@@]12[C@@H](OC(C)=O)C[C@@H](C)[C@](C)([C@@H]3C[C@H]4C=CO[C@H]4O3)[C@H]1CCC[C@]21CO1,inactive,
COC(=O)C1C(CC(C)=O)C=CC(O)C12Oc1cc(C)cc(O)c1C2=O (stereo not given),inactive,
